Experimental data taken from ChEMBL document CHEMBL4513216, “Probing the Open Global Health Chemical Diversity Library for Multistage-Active Starting Points for Next-Generation Antimalarials” (ACS Infect Dis, 2020).
The whole screen tested about 68,000 compounds, of which about 2,700 (4%) showed an effect of 50% or more. The full list was thinned out, with strong results kept by preference.

Each compound was assayed on Plasmodium berghei (assay: Screen against P. berghei liver stage (PbLuc), transformed with Luciferase, at 2uM). Conditions: tested at 2 uM.
Format: functional, HepG2

| SMILES | INHIBITION [%] |
| --- | --- |
| CCN1CC2(CC1=O)CN(Cc1ccco1)CCN(C(=O)C(C)C)C2 (configuration not stated) | -47.39 |
| Cc1nc(CCN)cc(N2CCC(O)(c3ccccc3)C2)n1 (configuration not stated) | 23.18 |
| O=C(C1CC1)N1CCN(c2ccc(-n3cncn3)nn2)CC1 | 42.14 |
| Cc1cc(CNC2CCCN(Cc3noc(C4CC4)n3)C2)on1 (configuration not stated) | 7.01 |
| O=C(c1cncs1)N1CCC(Cc2cnc3[nH]ccc3c2)CC1 | -11.64 |
| CN(C(=O)Cn1nc(-c2ccc(F)cc2)ccc1=O)C1CCS(=O)(=O)C1 (configuration not stated) | 11.87 |
| CN(CC(=O)N1CCC(Oc2ccccc2)CC1)c1cnccn1 | 33.16 |
| Cc1cccc(S(=O)(=O)N2C[C@@H]3C[C@@H](c4nc(C)no4)O[C@@H]3C2)c1 | 0.8 |
| CCOCCN1CCn2c(C)nnc2C1 | 58.53 |
| CCn1cnnc1C1CCN(C(=O)c2ccccc2OC)CC1 | -45.23 |
| O=S1(=O)CCCN1Cc1coc(-c2cccs2)n1 | 21.33 |
| COCCNC(=O)CN(C)C(C)c1nc(C)no1 (configuration not stated) | -4.01 |
| CCSC1=Nc2c(cnn2-c2ccc(Cl)cc2)C2=NCCCN12 | 51.78 |
| COc1cccc(C(=O)NC(C)CCN2CCOCC2)c1F (configuration not stated) | -22.65 |
| O=C(c1cc(C2CC2)[nH]n1)N1CCN(Cc2ccc(Cl)cc2)CC1 | 59.99 |
| CCn1ncnc1C(C)Nc1cc(C)c2ccc(SC)cc2n1 (configuration not stated) | -35.22 |
| CN(Cc1cscn1)C1CCN(C(=O)OC(C)(C)C)CC1 | -33.82 |
| O=C(c1cscn1)N1CCN2C[C@H](OCc3cccnc3)C[C@H]2C1 | 50.12 |
| Cc1nccn1C1CCCN(C(=O)c2ccc3c(c2)CCC3)C1 (configuration not stated) | -33.61 |
| O=C1CCN(C(=O)C2(c3ccc(F)cc3)CCCC2)CCN1 | 37.18 |
| CN1CC(C(=O)NC2(c3ccc(Cl)cc3)CCOCC2)CC1=O (configuration not stated) | 3 |
| O=C(Cc1ccccc1)C1CCCN(Cc2cncn2C2CCCC2)C1 (configuration not stated) | 19.75 |
| CCn1ncc(CN2CCc3nc(-c4cccnc4)nc(O)c3C2)c1C | 21.14 |
| C[C@@H]1CN(CC(C)(C)N2CCCCC2)CC[C@@]1(O)C1CC1 | 12.62 |
| CCN(CC)c1ncc(CNCC2CCCn3ccnc32)s1 (configuration not stated) | -6.64 |
| COCCN1CCC2(CC1)CN(C(=O)c1ccccc1)CCO2 | 58.4 |

| SMILES | INHIBITION [%] |
| --- | --- |
| O=C(CN1CCN(c2ncccn2)[C@@H]2CS(=O)(=O)C[C@@H]21)N1CCCCC1 | 14.19 |
| COCCc1noc(CN2CC(n3nc(C)cc3C)C2)n1 | 65.39 |
| Cn1ccnc1C(=O)N1CCOC(Cc2ccccc2Cl)C1 (configuration not stated) | 61.99 |
| Cn1cc(N2CCC(NC(=O)c3ccccc3Cl)C2=O)cn1 (configuration not stated) | 28.95 |
| Cc1cc(C2CCCN(Cc3cccnc3)C2)n[nH]1 (configuration not stated) | 30.82 |
| COc1ccc(Cl)cc1CS(=O)(=O)Cc1nc(C2CC2)no1 | 7.46 |
| COc1cccc(C(=O)NCCCN2CCc3ccccc3C2)c1OC | 51.32 |
| CCN(Cc1nccn1C)C(=O)c1ccc(NCc2ccccc2)nc1 | 8.89 |
| COCC(=O)N1CCC(c2ccc(OC)cc2)C1 (configuration not stated) | 56.21 |
| CCN1CCC(CC(=O)NCC(O)c2ccc3ccccc3c2)CC1 (configuration not stated) | 52.08 |
| COCCN1CC(Nc2nc(C3CCCC3)nc3c2cnn3C)CC1=O (configuration not stated) | 40.4 |
| Cn1nc(C2CCCC2)c(-c2ccc3c(c2)OCO3)c1N | 53.33 |
| O=C(Nc1ccc(F)c(Br)c1)N1CCCC1 | -5.87 |
| CCNc1nc2cn(-c3ccc(C)c(C)c3)c(=O)c-2c[nH]1 | -5.34 |
| CC(C)=CCN1CCN(Cc2nccn2C)[C@H]2CS(=O)(=O)C[C@H]21 | 8.26 |
| Cc1ccc(CN2CC[C@H]3CO[C@H](CN4CCN(C)CC4)[C@H]3C2)o1 | 16.78 |
| COCCC1COC2(CCN(C(=O)c3ccncc3)CC2)C1 (configuration not stated) | 2.5 |
| COc1ccc(OC)c(CN(C)c2ncc(S(N)(=O)=O)s2)c1 | -28.18 |
| CN(C)CC1CN(c2ncnc3ccsc23)CCO1 (configuration not stated) | 44.6 |
| Cc1nn(C)c2ncnc(N3CCCC(OCc4ccccn4)C3)c12 (configuration not stated) | 10.23 |
| CC1CN(Cc2noc(C3CC3)n2)CCN1Cc1nccn1C (configuration not stated) | 14.82 |
| CSCCN(C)Cc1ccc(F)cc1C#N | -63.41 |
| Cc1nc(C2CCCN(C(=O)CCCn3cccn3)C2)sc1C (configuration not stated) | 15.67 |
| Cc1nc(NC(=O)c2c3c(nn2C2CCS(=O)(=O)C2)CCC3)sc1C (configuration not stated) | 20.76 |
| CCC(C)(CNC(=O)Nc1nncs1)N1CCOCC1 (configuration not stated) | -42.64 |
| CCS(=O)(=O)N1Cc2c(Cn3ccnc3)nn(C(C)C)c2C1 | 3.72 |
